Among the data in PubChem BioAssay AID463195 (Sanford-Burnham Center for Chemical Genomics, 2010) are inhibition values, retold here.

SMILES strings stand for the structures. Hit rate of the full screen: of about 330,000 compounds, about 4,600 (1.4%) were called active. The sample holds actives, similar compounds and a random draw of the others, so the mix is not that of the screen.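 How the source made its calls: active means inhibition of 40% or more at the single tested concentration; inactive means the rest.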

As a reminder, the inhibition is the change of the read-out against control, counted positive when it falls.

The nature of this test: growth inhibitors of isogenic TIM10 control yeast, primary screen, counter-screen for tim10-1 yeast inhibitor project, luminescence, uHTS (AID 463195).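 Further: wild-type TIM10 isogenic control strain grown at permissive 25 °C; 0% = DMSO yeast wells and 100% = minimal medium wells without yeast.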 The settings on record: S. cerevisiae TIM10 strain growth, BacTiter-Glo luminescence, 24 h; at 10 µM; stronger effect = higher value.
Take `CCCn1nc(C(=O)NNC(=O)CCOc2ccccc2OCC)c2ccccc2c1=O`: the inhibition is 13.7% (inactive).

For `O=C(N/N=C/c1cccc(O)c1)c1cc2c(ccc3ccccc32)o1`, the inhibition was 7.41% (inactive).

Regarding `Cc1cc(C(=O)CC#N)c(C)n1CC(F)(F)F`, the inhibition was -1.63% (inactive).

`Cc1cccc(C(=O)Nc2ccc(C(=O)/C=C/c3cccs3)cc2)c1`: the inhibition was 10% (inactive).

Take `COc1cccc(CNc2nc(C(F)(F)F)nc3ccccc23)c1`: the inhibition was 44.2% (active).

As for `COc1ccc(NC(=O)c2ccc(C#CC(C)(C)O)cc2)cc1`, the inhibition was 12% (inactive).

For the molecule `O=C(O)c1ccccc1N=N/C(=N/Nc1cc(S(=O)(=O)O)ccc1O)c1ccccc1`, the inhibition was 0.626% (inactive).

Turning to `COc1ccc2nc(N3CCN(C(=O)c4ccc([N+](=O)[O-])o4)CC3)sc2c1`, the inhibition was 43.2% (active).

For `Cc1csc(NC(=S)Nc2cccc(Cl)c2)n1`, the inhibition was 45.7% (active).

Regarding `O=C(NC1CC1)C(Cc1ccccc1)NS(=O)(=O)c1ccccc1F` (centres undefined), the inhibition is -6.34% (inactive).

Take `CC1=C(C(N)=O)C(c2ccc3c(c2)OCO3)n2nc(-c3cccc(C)c3)nc2N1` (centres undefined): the inhibition was 2.9% (inactive).

For the molecule `CCO/C=C1\C(=O)N(c2ccc(OCC)cc2)C(=O)c2ccccc21`, the inhibition is 1.43% (inactive).

On to `Cc1cccc(C)c1NC(=O)CSc1nnc(-c2ccccc2)n1Cc1ccc2c(c1)OCO2`, for which the inhibition is -0.243% (inactive).

With `O=C(Nc1cc(S(=O)(=O)Nc2ccc(Cl)cc2)ccc1O)c1ccc(F)cc1F`, the inhibition is -2.9% (inactive).

On to `COc1ccc(OCC(=O)Nc2ccc(NC(=O)c3ccco3)c(C)c2)cc1`, for which the inhibition was -13.8% (inactive).

Consider `CCN(CC)CCN(C(=O)c1ccc(N2C(=O)CCC2=O)cc1)c1nc2cc3c(cc2s1)OCO3`, for which the inhibition is -10.9% (inactive).

As to `O=C(CSc1ncn[nH]1)N/N=C/c1ccc(F)cc1`, the inhibition was -3.76% (inactive).

Regarding `CN(C)CCCN(C(=O)c1ccc(S(=O)(=O)N2CCCCCC2)cc1)c1nc2cc3c(cc2s1)OCCO3`, the inhibition is 11.4% (inactive).

Consider `Cc1ccc(NC(=O)COC(=O)CN2CCCCCC2=O)c(C)c1`, for which the inhibition was 7.63% (inactive).

As for `O=C(Nc1ccccc1F)c1ccc(S(=O)(=O)N2CCCCCC2)cc1`, the inhibition was 12.4% (inactive).

As to `COc1ccccc1-c1n[nH]c2c1[C@H](C)CC[C@H]2C(C)C`, the inhibition was 56% (active).

For `CC(C)c1nc(SCC(=O)Nc2cccc(C(=O)O)c2)c2c3c(sc2n1)CCCC3`, the inhibition was 6.83% (inactive).

On to `COc1ccccc1C(=O)COC(=O)CSCC(=O)Nc1cc(C)on1`, for which the inhibition is 11.1% (inactive).

With `CCN(CC)S(=O)(=O)N1CCC(C(=O)NC(C)CCc2ccccc2)CC1` (centres undefined), the inhibition is -3.42% (inactive).

`Cc1[nH]n(C)c(=O)c1N=Nc1ccc(S(C)(=O)=O)cc1`: the inhibition is 6.98% (inactive).

As to `CN(C)CCN(C(=O)C1=COCCO1)c1nc2ccc(Cl)cc2s1`, the inhibition was 79.4% (active).

As for `CCOC(=O)c1cnn(Cc2ccccc2Cl)c1N`, the inhibition was 1.13% (inactive).

Turning to `COC(=O)Cc1c(O)ccn(Cc2cccc(C(F)(F)F)c2)c1=O`, the inhibition is 11.1% (inactive).

Regarding `S=C(NCCCc1ccccc1)Nc1ccc(Br)cc1`, the inhibition was 43.1% (active).

On to `CC(=O)c1c(OCC(=O)N(C)C2CCCCC2)ccc2c(C)cc(=O)oc12`, for which the inhibition is 5.61% (inactive).

`CCCCC1S/C(=N/N=C/c2cccs2)NC1=O` (centres undefined): the inhibition is 5.03% (inactive).

For `O=C1C2C3C=CC(C4CC34)C2C(=O)N1c1nccs1` (centres undefined), the inhibition is -2.66% (inactive).

With `CCn1c(=O)c2ccccc2n(CC(=O)N2CCCc3ccccc32)c1=O`, the inhibition is -2.71% (inactive).

As to `COc1ccc(C(C)(C)C)cc1NC(=O)CCN1C(=O)C2CCCCC2C1=O` (centres undefined), the inhibition was 24.4% (inactive).

As to `COc1cccc(CNC(=O)CCC2CCCN(C(=O)c3ccoc3C)C2)c1` (centres undefined), the inhibition is 10.1% (inactive).

For `COc1ccc2[nH]cc(/C=C(/C#N)S(=O)(=O)c3ccccc3)c2c1`, the inhibition is 54.5% (active).

Consider `Cc1ccc(NC(=O)CN(C)C(=O)Cn2nnc(-c3ccccc3)n2)cc1`, for which the inhibition was 0.534% (inactive).

As for `CCCCNC(=O)C1CCC(=O)N1CCc1ccccc1` (centres undefined), the inhibition is -1.71% (inactive).

With `O=C(N/N=C\c1cccc(Br)c1)c1ccccc1-n1cccc1`, the inhibition was 51.9% (active).

Turning to `COC(=O)[C@@H]1CC[C@H](C)[C@@H](c2ccc(C)cc2)N1C(=O)c1ccc(/C=N/O[C@H](C)c2cn([C@@H]3COC[C@H]3O)nn2)cc1`, the inhibition is -0.068% (inactive).

As to `C=CCn1c2ccccc2c2nnc(SCc3[nH]c(=O)[nH]c3C(=O)CCCCC(=O)OCC)nc21`, the inhibition was 2.76% (inactive).

With `Cc1ccc2occ(/C=N/NC(=O)c3ccccc3C)c(=O)c2c1`, the inhibition was 20.6% (inactive).

Take `Cc1cc(C(C)(C)C)cc(C)c1N`: the inhibition was -4.47% (inactive).

As to `Cc1ccc(/C(N)=N/OC(=O)COc2ccc(Cl)c(C)c2)cc1`, the inhibition was 30.7% (inactive).

Take `Cc1cc2cc(CNC(=O)c3cccs3)ccc2[nH]1`: the inhibition was -0.032% (inactive).

`CN(C(=O)CSc1nnc(N)s1)c1c(N)n(Cc2ccccc2)c(=O)[nH]c1=O`: the inhibition is 10.2% (inactive).

As to `O=C(CSc1nncs1)NC1CCCc2ccccc21` (centres undefined), the inhibition was -4.46% (inactive).

Take `Cc1ccc(C(=O)COc2cccc(NC(=O)c3ccco3)c2)cc1`: the inhibition is 54% (active).

For the molecule `COc1ccccc1CNS(=O)(=O)c1cc(C(=O)NCc2ccccn2)c(Cl)cc1Cl`, the inhibition is 3.96% (inactive).

As for `Cn1c(CNC(=O)c2ccco2)nnc1SCC(=O)N1CCN(c2ccccc2)CC1`, the inhibition is 2.03% (inactive).

Regarding `COc1ccc(NC(=O)ON=C2c3ccccc3-c3ccccc32)cc1`, the inhibition is 8.51% (inactive).

Regarding `Cc1ccc(NC(=O)C2CCCN2C(=O)OCc2ccccc2)cc1C` (centres undefined), the inhibition was -1.12% (inactive).

Take `Cc1ccc(Cl)cc1NC(=O)C1CCCN(c2cnccn2)C1` (centres undefined): the inhibition is 5.02% (inactive).

Regarding `CC(=O)c1ccc(NC(=S)N(Cc2ccccc2)C(C)C2CC2)cc1` (centres undefined), the inhibition was 12.5% (inactive).

With `CC(=O)c1cccc(NC(=S)N2CCN(S(C)(=O)=O)CC2)c1`, the inhibition is 13% (inactive).

With `COc1ccc(N2C(=O)C3C(C2=O)C(C(=O)c2ccccc2)N2CCCC32)cc1` (centres undefined), the inhibition is 7.93% (inactive).

Take `CCN(CC)P(=O)(/C(Cl)=C\Nc1c(C)n(C)n(-c2ccccc2)c1=O)N(CC)CC`: the inhibition was 2.07% (inactive).

With `O=C(Nc1ccc(NC(=O)c2cccs2)cn1)c1ccco1`, the inhibition is 49.1% (active).

For `CCc1cc(C(=O)c2ccc(OC)cc2)c(NC(=O)CN2CCN(C)CC2)s1`, the inhibition was 14.6% (inactive).
